# Records with an inconclusive call do not appear. A call without a number means that no potency is given here. Activity calls are given as the source filed them. Calls follow the shape of the dose curve; as a rule, active = well fitted curve in the direction sought with a large enough effect; inconclusive = small, poorly fitted or top-dose-only effect, or another doubt; inactive = no such curve, though single readings can be large; an effect the other way counts as inactive or inconclusive.
# Assay: Cell Viability - LYMP1-003 - Assay at 24 hr (AID 963)
# Settings: LYMP1-003 lymphoblastoid cell viability; series mostly up to 92.2 µM
# In short: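 Acute toxicity in LYMP1-003 lymphoblastoid cells: 24 hr compound treatment at 37 C, ATP measured with CellTiter-Glo after 30 min at room temperature. AC50 derived by fitting the Hill equation to qHTS titrations.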
row,Compound,Potency
1,C=C(C)C#N,inactive
2,CCSC(=O)Cl,inactive
3,Nc1c(Cl)c(Cl)nc(C(=O)O)c1Cl,inactive
4,C=C(C)C(=O)OCC1CO1 (stereo unspecified),inactive
5,Cc1ccc2ccccc2c1,inactive
6,[O-][Br+2]([O-])O,inactive
7,Clc1nc(Cl)nc(Nc2ccccc2Cl)n1,inactive
8,OCC1CO1 (stereo unspecified),inactive
9,C=CC(N)=O,inactive
10,CCN(CC)c1ccccc1,inactive
11,S=C=Nc1cccc2ccccc12,inactive
12,N#CCCCl,inactive
13,Cc1ccccc1N,inactive
14,NC(=S)Nc1ccccc1,inactive
15,O=C(Cl)/C=C/C(=O)Cl,inactive
16,ClCBr,inactive
17,COc1ccc(C=O)cc1OC,inactive
18,C=CC(=O)OCC,inactive
19,c1nc[nH]n1,inactive
20,c1ccc2c(c1)CCCC2,inactive
21,CCCSC(=O)Cl,inactive
22,O=NN(c1ccccc1)c1ccccc1,inactive
23,C1CCC2CCCCC2C1 (stereo unspecified),inactive

# Assay: Cell Viability - LYMP1-003 - Assay at 40 hr (AID 964); also: nearly all actives have a fitted effect of over 60% in size
# Settings: LYMP1-003 lymphoblastoid viability; series mostly up to 92.2 µM
# In short: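 This qHTS cytotoxicity screen treats human lymphoblastoid cells (LYMP1-003) with compounds for 40 hr and quantifies cellular ATP via luciferase luminescence.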
row,Compound,Potency
1,Brc1ccccc1,inactive
2,CCOP(=S)(OCC)SCSC(C)(C)C,inactive
3,C=C(C)C#N,inactive
4,CCSC(=O)Cl,inactive
5,Cc1cccc([N+](=O)[O-])c1,inactive
6,Nc1c(Cl)c(Cl)nc(C(=O)O)c1Cl,inactive
7,CC(C)(C)OOC(C)(C)C,inactive
8,C=C(C)C(=O)OCC1CO1 (stereo unspecified),inactive
9,Cc1ccc([N+](=O)[O-])cc1C,inactive
10,O=[N+]([O-])c1ccc(Cl)c(Cl)c1,inactive
11,C=CC(=C)C,inactive
12,Cc1ccc2ccccc2c1,inactive
13,Nc1ccccc1Cl,inactive
14,Clc1ccc2ccccc2c1,inactive
15,[O-][Br+2]([O-])O,inactive
16,Clc1nc(Cl)nc(Nc2ccccc2Cl)n1,inactive
17,OCC1CO1 (stereo unspecified),inactive
18,C=CCOC(=O)c1ccccc1N,inactive
19,C=CC(N)=O,inactive
20,CC(C)(c1ccccc1)c1ccc(O)cc1,inactive

row,Compound,Potency
1,CCN(CC)c1ccccc1,inactive
2,S=C=Nc1cccc2ccccc12,inactive
3,N#CCCCl,inactive
4,O=NN(CCO)CCO,inactive
5,Cc1ccccc1N,inactive
6,C=CCOC(C)=O,inactive
7,CCCC(=O)Cl,inactive
8,NC(=S)Nc1ccccc1,inactive
9,O=C(Cl)/C=C/C(=O)Cl,inactive
10,C=C(Cl)Cl,inactive
11,ClCBr,inactive
12,COc1ccc(C=O)cc1OC,inactive
13,C=CC(=O)OCC,inactive
14,c1nc[nH]n1,inactive
15,c1ccc2c(c1)CCCC2,inactive
16,CCCSC(=O)Cl,inactive
17,Clc1cccc(C(Cl)(Cl)Cl)n1,inactive
18,O=NN(c1ccccc1)c1ccccc1,inactive
19,C1CCC2CCCCC2C1 (stereo unspecified),inactive
20,CC(O)CCl (stereo unspecified),inactive

# Assay: Cell Viability - LYMP2-003 (AID 965);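 also: cells exposed to compounds for 24 h before reading; nearly all actives have a fitted effect of over 50% in size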
# Settings: LYMP2-003 lymphoblastoid cell viability; series mostly up to 92.2 µM
# In short: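 CellTiter-Glo luminescence quantified ATP loss after 24 h compound treatment of LYMP2-003 lymphoblastoid cells at 37 C. Titration series were fitted with the standard Hill equation to give AC50.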
row,Compound,Potency
1,Brc1ccccc1,inactive
2,CCOP(=S)(OCC)SCSC(C)(C)C,inactive
3,C=C(C)C#N,inactive
4,CCSC(=O)Cl,inactive
5,Cc1cccc([N+](=O)[O-])c1,inactive
6,Nc1c(Cl)c(Cl)nc(C(=O)O)c1Cl,inactive
7,CC(C)(C)OOC(C)(C)C,inactive
8,C=C(C)C(=O)OCC1CO1 (stereo unspecified),inactive
9,Cc1ccc([N+](=O)[O-])cc1C,inactive
10,O=[N+]([O-])c1ccc(Cl)c(Cl)c1,inactive
11,C=CC(=C)C,inactive
12,Cc1ccc2ccccc2c1,inactive
13,Nc1ccccc1Cl,inactive
14,Clc1ccc2ccccc2c1,inactive
15,[O-][Br+2]([O-])O,inactive
16,Clc1nc(Cl)nc(Nc2ccccc2Cl)n1,inactive
17,OCC1CO1 (stereo unspecified),inactive
18,C=CCOC(=O)c1ccccc1N,inactive
19,C=CC(N)=O,inactive
20,CC(C)(c1ccccc1)c1ccc(O)cc1,inactive

row,Compound,Potency
1,CCN(CC)c1ccccc1,inactive
2,S=C=Nc1cccc2ccccc12,inactive
3,N#CCCCl,inactive
4,O=NN(CCO)CCO,inactive
5,Cc1ccccc1N,inactive
6,C=CCOC(C)=O,inactive
7,CCCC(=O)Cl,inactive
8,NC(=S)Nc1ccccc1,inactive
9,O=C(Cl)/C=C/C(=O)Cl,inactive
10,C=C(Cl)Cl,inactive
11,ClCBr,inactive
12,COc1ccc(C=O)cc1OC,inactive
13,C=CC(=O)OCC,inactive
14,c1ccc2c(c1)CCCC2,inactive
15,CCCSC(=O)Cl,inactive
16,Clc1cccc(C(Cl)(Cl)Cl)n1,inactive
17,O=NN(c1ccccc1)c1ccccc1,inactive
18,C1CCC2CCCCC2C1 (stereo unspecified),inactive
19,CC(O)CCl (stereo unspecified),inactive

# Assay: Cell Viability - LYMP2-004 (AID 966); also: nearly all actives have a fitted effect of over 65% in size
# Settings: LYMP2-004 lymphoblastoid cell viability, qHTS; series mostly up to 92.2 µM
# In short: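 Acute toxicity is scored as a concentration-dependent drop in intracellular ATP, quantified by luciferase luminescence, in human lymphoblastoid cells exposed to compound for 24 hr. AC50 derives from Hill-equation modelling.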
row,Compound,Potency
1,Brc1ccccc1,inactive
2,CCOP(=S)(OCC)SCSC(C)(C)C,inactive
3,C=C(C)C#N,inactive
4,CCSC(=O)Cl,inactive
5,Cc1cccc([N+](=O)[O-])c1,inactive
6,Nc1c(Cl)c(Cl)nc(C(=O)O)c1Cl,inactive
7,CC(C)(C)OOC(C)(C)C,inactive
8,C=C(C)C(=O)OCC1CO1 (stereo unspecified),inactive
9,Cc1ccc([N+](=O)[O-])cc1C,inactive
10,O=[N+]([O-])c1ccc(Cl)c(Cl)c1,inactive
11,C=CC(=C)C,inactive
12,Cc1ccc2ccccc2c1,inactive
13,Nc1ccccc1Cl,inactive
14,Clc1ccc2ccccc2c1,inactive
15,[O-][Br+2]([O-])O,inactive
16,Clc1nc(Cl)nc(Nc2ccccc2Cl)n1,inactive
17,OCC1CO1 (stereo unspecified),inactive
18,C=CCOC(=O)c1ccccc1N,inactive
19,C=CC(N)=O,inactive
20,CC(C)(c1ccccc1)c1ccc(O)cc1,inactive

row,Compound,Potency
1,CCN(CC)c1ccccc1,inactive
2,S=C=Nc1cccc2ccccc12,inactive
3,N#CCCCl,inactive
4,O=NN(CCO)CCO,inactive
5,Cc1ccccc1N,inactive
6,C=CCOC(C)=O,inactive
7,CCCC(=O)Cl,inactive
8,NC(=S)Nc1ccccc1,inactive
9,O=C(Cl)/C=C/C(=O)Cl,inactive
10,C=C(Cl)Cl,inactive
11,ClCBr,inactive
12,COc1ccc(C=O)cc1OC,inactive
13,C=CC(=O)OCC,inactive
14,c1nc[nH]n1,inactive
15,c1ccc2c(c1)CCCC2,inactive
16,Clc1cccc(C(Cl)(Cl)Cl)n1,inactive
17,O=NN(c1ccccc1)c1ccccc1,inactive
18,C1CCC2CCCCC2C1 (stereo unspecified),inactive
19,CC(O)CCl (stereo unspecified),inactive
